This is an account of results in PubChem BioAssay (Tox21).

Values without a mark were called inactive. Records with an inconclusive call do not appear. Activity calls are given as the source filed them. Unless noted, calls come from the whole dose curve; as a rule, active = well fitted curve in the direction sought with a large enough effect in the repeat runs; inconclusive = weak or mixed curves; inactive = no such curve, though single readings can be large; an effect the other way counts as inactive or inconclusive.

Test [1] can be described thus: qHTS assay for small molecule agonists of the p53 signaling pathway (AID 651631; calls by dose curve; note: nearly all actives have a fitted effect of over 15% in size). Put shortly:
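HCT-116 cells carrying a beta-lactamase reporter under p53 response elements were dosed with compound for 16 h at 37 °C. LiveBLAzer B/G FRET substrate was then added for 2 h at room temperature, and fluorescence intensity was read to detect pathway agonism.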
(In general: In qHTS, concentration-response curves come from the screen itself.)

Test [2] can be described thus: qHTS assay for small molecules that induce genotoxicity in human embryonic kidney cells expressing luciferase-tagged ATAD5 (AID 651632). Note: nearly all actives have a fitted effect of over 15% in size. The essentials: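 Genotoxicity read-out via ATAD5-luciferase: HEK293T cells, 16 hr compound incubation at 37C, Amplite detection.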
Test [3] in a line: qHTS assay for small molecule agonists of the p53 signaling pathway - cell viability (AID 651633; calls by dose curve;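 note: p53RE-bla HCT reporter cells with a stable beta-lactamase p53 reporter; series mostly up to about 83 µM; nearly all actives have a fitted effect of over 30% in size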). Put shortly: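 p53RE-bla cells were treated with compound for 16 hours at 37 C. Cytotoxicity was then measured as CellTiter-Glo luminescence after 30 min at room temperature.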
Test [4] can be described thus: qHTS assay for small molecules that induce genotoxicity in human embryonic kidney cells expressing luciferase-tagged ATAD5 - cell viability (AID 651634; calls by dose curve; note: nearly all actives have a fitted effect of over 25% in size). The essentials:
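Live-cell protease activity (CellTiter-Fluor, fluorescence) indicates viability. HEK293T cells with luciferase-tagged ATAD5; 15.5 hr compound treatment at 37C.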

The nature of test [5]: qHTS assay for small molecule disruptors of the mitochondrial membrane potential - cell viability (AID 720634; calls by dose curve;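 note: human HepG2 liver cancer cells; series mostly up to about 83 µM; nearly all actives have a fitted effect of over 20% in size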). The essentials: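 Human hepatoma HepG2 cells were treated for 1 hr with test chemicals, then given m-MPI dye and CellTiter-Glo. Cell viability reflects luminescence proportional to cellular ATP.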
Test [6] can be described thus: qHTS assay for small molecule disruptors of the mitochondrial membrane potential (AID 720635). Note: potency is the fitted concentration of half-maximal effect. Put shortly:
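HepG2 cells exposed to compound 1 hr at 37C, then Mito-MPS dye 30 min. Ratio read of aggregate (540/590 nm) versus monomer (490/535 nm) fluorescence.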

Test [7] is described as follows: qHTS assay to test for compound auto fluorescence at 590 nm (red) in HepG2 cells (AID 720674). Put shortly: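 Fluorescence at 590 nm emission following 540 nm excitation was recorded from HepG2 wells one hour after compound transfer, with DMSO-only wells as vehicle and Rose Bengal sodium equivalency as the scale.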
A short description of test [8]: qHTS assay to test for compound auto fluorescence at 535 nm (green) in HepG2 cells (AID 720675).
The nature of test [9]: qHTS assay to test for compound auto fluorescence at 460 nm (blue) in HEK293 cells (AID 720678). The essentials:
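After cell attachment (4-5 hr, 37C), compounds were pinned onto HEK293 monolayers in 10% dialyzed FBS medium. The blue channel (405/460 nm) was read following overnight culture. Equivalency was calculated against triamterene.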

Test [10] is described as follows: qHTS assay to test for compound auto fluorescence at 590 nm (red) in HEK293 cells (AID 720679). Put shortly:
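Plates of HEK293 cells (10% dialyzed FBS) are treated with 23 nL compound or DMSO vehicle after a 4-5 hr attachment period, incubated overnight at 37C, and read for red fluorescence at 540/590nm.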

A short description of test [11]: qHTS assay to test for compound auto fluorescence at 460 nm (blue) in HEK293 cell free culture (AID 720681). The essentials:
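Compounds were added to cell-free DMEM with 10% FBS and fluorescence read directly. The blue channel used 405 nm excitation and 460 nm emission, with triamterene as the reference fluorophore.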

Test [12] is described as follows: qHTS assay to test for compound auto fluorescence at 535 nm (green) in HEK293 cell free culture (AID 720682). The essentials:
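Green-label autofluorescence (485 nm excitation, 535 nm emission) measured on compound added to cell-free culture medium (DMEM, 10% FBS). Output is expressed relative to fluorescein.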

A short description of test [13]: qHTS assay to test for compound auto fluorescence at 590 nm (red) in HEK293 cell free culture (AID 720683). The essentials:
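Cell-free wells of DMEM with 10% FBS received compound, and intrinsic fluorescence was read at excitation/emission 540/590 nm. Values expressed as equivalence to Rose Bengal sodium.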

Test [14] in a line: qHTS assay to test for compound auto fluorescence at 590 nm (red) in HepG2 cell free culture (AID 720684). Put shortly:
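Compounds are added to culture medium (MEM, 10% FBS) lacking cells, then fluorescence is read at excitation 540 nm, emission 590 nm, with Rose Bengal sodium as the equivalency standard.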

Test [15] is described as follows: qHTS assay to test for compound auto fluorescence at 460 nm (blue) in HepG2 cell free culture (AID 720685). The essentials:
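Compound (23 nL) or DMSO pinned into cell-free MEM with 10% FBS; blue fluorescence read at 405/460 nm excitation/emission, expressed as auto-fluorescence equivalency to triamterene.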

Test [16] is described as follows: qHTS assay to test for compound auto fluorescence at 535 nm (green) in HepG2 cell free culture (AID 720686).
The nature of test [17]: qHTS assay to test for compound auto fluorescence at 460 nm (blue) in HepG2 cells (AID 720687). Put shortly:
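HepG2 cells in MEM with 10% FBS, attached overnight at 37 C, were exposed to compound or DMSO for 1 hr at 37 C, 5% CO2. Blue fluorescence was read at 405/460 nm, with triamterene as reference fluorophore.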

The target of test [18] is Glucocorticoid receptor (Homo sapiens) (UniProt P04150). Nature of the test: qHTS assay to identify small molecule agonists of the glucocorticoid receptor (GR) signaling pathway (AID 720691; active = well fitted activation curve with a large enough effect in the signal ratio in the repeat runs, not every such curve was filed as active; the % refers to the signal ratio). The essentials:
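Beta-lactamase reporter activity, read as fluorescence intensity, was measured in GR-bla HeLa cells exposed to compounds for 18 h at 37 C and then loaded with LiveBLAzer B/G FRET substrate for 2 h at room temperature.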

Test [19] has the same target. In words: qHTS assay to identify small molecule antagonists of the glucocorticoid receptor (GR) signaling pathway (AID 720692; active = well fitted inhibition curve with a large enough effect in the signal ratio in the repeat runs, not every such curve was filed as active; the % refers to the signal ratio). The essentials:
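Fluorescence from cleaved LiveBLAzer B/G FRET substrate reports GRE-driven beta-lactamase in HeLa cells; compounds are tested against 5 nM dexamethasone (final) over 18 h at 37 C, substrate incubation 2 h at room temperature.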

The nature of test [20]: qHTS assay to test for compound auto fluorescence at 535 nm (green) in HEK293 cells (AID 720680).
% is set by controls: 0 for no effect and ±100 for the full control effect.

Chain of Glucocorticoid receptor (Homo sapiens) (P04150 whole entry, looked up): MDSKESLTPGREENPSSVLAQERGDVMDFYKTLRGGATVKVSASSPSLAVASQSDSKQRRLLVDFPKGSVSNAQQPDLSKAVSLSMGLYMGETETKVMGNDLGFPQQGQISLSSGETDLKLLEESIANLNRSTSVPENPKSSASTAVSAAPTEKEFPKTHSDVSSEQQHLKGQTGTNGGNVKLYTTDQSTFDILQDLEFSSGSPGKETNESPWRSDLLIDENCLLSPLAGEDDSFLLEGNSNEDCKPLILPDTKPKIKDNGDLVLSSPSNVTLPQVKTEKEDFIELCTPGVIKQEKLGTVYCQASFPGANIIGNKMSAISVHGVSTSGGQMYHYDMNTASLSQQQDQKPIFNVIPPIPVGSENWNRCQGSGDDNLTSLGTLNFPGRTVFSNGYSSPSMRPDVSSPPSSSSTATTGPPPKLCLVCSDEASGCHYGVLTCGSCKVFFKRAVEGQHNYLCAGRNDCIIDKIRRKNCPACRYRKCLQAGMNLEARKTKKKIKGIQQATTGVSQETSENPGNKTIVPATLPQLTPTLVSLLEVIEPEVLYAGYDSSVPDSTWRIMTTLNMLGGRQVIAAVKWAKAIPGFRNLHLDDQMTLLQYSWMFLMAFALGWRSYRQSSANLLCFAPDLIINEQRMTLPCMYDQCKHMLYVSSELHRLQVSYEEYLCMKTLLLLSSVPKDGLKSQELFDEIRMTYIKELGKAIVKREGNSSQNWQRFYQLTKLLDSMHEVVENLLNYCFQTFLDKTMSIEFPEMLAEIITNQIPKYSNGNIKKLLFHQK

For the compound `CCN(CC)CCNC(=O)c1ccc(NC(C)=O)cc1`, the Potency entry in [1], in test [2], in test [3], in test [4], in [5] and in [6] was “inactive” in each case. The Potency entry in test [9], in test [11], in test [15], in test [17], in test [18] and in [19] was “inactive” throughout. The outcome in test [7], in test [8], in test [10], in test [12], in [13] and in [14] was inactive. Further, the call in test [16] was inactive.

As to `COc1ccc(C(=O)c2cccc(O)c2)c(OC)c1`, the Potency result in test [1], in [2], in [3], in [4], in test [5] and in test [9] was “inactive” throughout. Further, the Potency entry in test [11], in test [15], in test [17] and in test [18] was “inactive” each time. The Potency in [6] was 30.6 µM (active). For the same compound, the result in [7], in test [8], in test [20], in test [12], in test [13] and in test [14] was inactive. In test [16], the outcome was inactive.

On to `Cc1ccc(S)cc1`, for which the Potency entry in [1], in test [2], in test [3], in [4], in test [5] and in [6] was “inactive” each time. The Potency entry in test [9], in [11], in [15] and in [17] was “inactive” each time. The compound was called inactive in test [7], in test [8], in [10], in [20], in test [12] and in test [13]. Further, the call in test [14] and in [16] was inactive.

`O=C(O)Cc1ccc(-c2ccccc2)cc1`: the Potency result in test [1], in test [2], in [3], in test [4], in test [5] and in test [6] was “inactive” each time. The Potency entry in test [19] was “inactive”. In test [7], the fluorescence, relative to Rose Bengal is 0.37% [at 18.6 µM]. Moreover, the results for the fluorescence, % of fluorescein control in test [8] and in test [16] were -0.0175% [at 18.6 µM] and -0.0983% [at 18.6 µM], respectively. The fluorescence, % of triamterene in [9] is -0.322% [at 18.6 µM]. The fluorescence, % of fluorescent control in test [10] was -0.147% [at 18.6 µM]; in test [11], 0% [at 18.6 µM]; in test [13] it was 0.0962% [at 18.6 µM]; in [15], -0.109% [at 18.6 µM]; in test [17], -0.1% [at 18.6 µM]. In test [12], the activity change is -0.0541% [at 18.6 µM]. Besides, in [14], the fluorescence, % of Rose Bengal was -0.0701% [at 18.6 µM].

With `CCCOCCOCCO`, the Potency result in test [1], in test [2], in [3], in [4], in test [5] and in test [6] was “inactive” throughout. Also, the Potency entry in [9], in test [11], in [15], in [17], in test [18] and in test [19] was “inactive” each time. In addition, the compound was classed as inactive in test [7], in [8], in [10], in [20], in test [12] and in [13]. Further, the result in test [14] and in test [16] was inactive.

On to `CC(=O)Nc1ccc(N)cc1`, for which the Potency entry in test [1], in test [2], in test [3], in [4], in test [5] and in test [6] was “inactive” each time. Besides, the Potency result in test [9], in test [15], in test [17], in test [18] and in test [19] was “inactive” each time. Moreover, the compound was classed as inactive in test [7], in test [8], in test [10], in [12], in test [13] and in [14]. Besides, the call in [16] was inactive.

Regarding `O=C(O)c1cccc(O)c1`, the Potency entry in test [1], in test [2], in [3], in test [4], in test [5] and in [6] was “inactive” throughout. In addition, the Potency entry in [9], in test [15] and in test [17] was “inactive” in each case. Further, the compound was called inactive in [7], in [8], in [10], in test [20], in [12] and in test [13]. For the same compound, the compound was classed as inactive in [14] and in [16].

Take `CCOC(=O)C(C)Oc1ccc(Oc2nc3ccc(Cl)cc3o2)cc1` (stereo not given): the Potency entry in [1], in test [2], in test [3], in test [4], in test [5] and in test [6] was “inactive” each time. For the same compound, the Potency result in test [9], in [15], in test [17] and in test [18] was “inactive” throughout. In addition, the compound was called inactive in test [7], in test [8], in test [10], in [20], in test [12] and in test [13]. For the same compound, the result in test [14] and in [16] was inactive.

Regarding `Cc1cnc(C)c(C)n1`, the Potency entry in test [1], in test [2], in test [3], in test [4], in [5] and in [6] was “inactive” in each case. In addition, the Potency entry in [9], in [11], in [15], in test [17], in [18] and in [19] was “inactive” throughout. Besides, the result in [7], in [8], in [10], in [20], in [12] and in test [13] was inactive. Moreover, the compound was called inactive in test [14] and in [16].

With `CCC(C(=O)OCCN(CC)CC)c1ccccc1` (stereo not given), the Potency entry in test [1], in test [2], in test [3], in test [4], in test [5] and in test [6] was “inactive” each time. Further, the Potency result in test [9], in test [15], in [17], in test [18] and in test [19] was “inactive” in each case. Also, the compound was classed as inactive in test [7], in test [8], in test [10], in [20], in test [12] and in test [13]. In addition, the compound was called inactive in test [14] and in test [16].

Consider `CC#N`, for which the Potency entry in [1], in test [2], in test [3], in test [4], in test [5] and in [6] was “inactive” in each case. For the same compound, the Potency result in [9], in [11], in test [15], in test [17], in test [18] and in test [19] was “inactive” each time. In addition, the compound was classed as inactive in test [7], in test [8], in [10], in test [20], in test [12] and in test [13]. Also, the compound was classed as inactive in test [14] and in test [16].
